Screening results from PubChem.
DRD3 agonist – qHTS of D3 Dopamine Receptor Agonist: qHTS. D(3) dopamine receptor (Homo sapiens), P35462. D3R DiscoveRx beta-arrestin cells, luminescence, 90 min. max activation, %. 0.58% of 410,000 active; in the data active means max activation above about 30%; further: 0% is about no effect
Target sequence (P35462 whole entry, looked up): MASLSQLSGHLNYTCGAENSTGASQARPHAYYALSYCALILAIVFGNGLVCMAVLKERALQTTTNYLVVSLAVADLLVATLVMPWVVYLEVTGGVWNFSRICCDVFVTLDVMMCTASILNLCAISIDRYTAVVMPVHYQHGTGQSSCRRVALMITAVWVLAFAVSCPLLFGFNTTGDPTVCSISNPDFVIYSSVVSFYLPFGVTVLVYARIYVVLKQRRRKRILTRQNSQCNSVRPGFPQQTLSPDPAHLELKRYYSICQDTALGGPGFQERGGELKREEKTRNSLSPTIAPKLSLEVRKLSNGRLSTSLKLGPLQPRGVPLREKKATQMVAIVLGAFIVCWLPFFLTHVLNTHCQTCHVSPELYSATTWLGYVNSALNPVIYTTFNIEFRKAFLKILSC
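Cells at 1500/well, incubated overnight, then treated with pinned compounds (dopamine as control) for 90 min at 37 degrees C. DiscoveRx reagent added for 30 - 60 minutes at room temperature; luminescence read.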
DRD3 antagonist – qHTS of D3 Dopamine Receptor Antagonist: qHTS | D3R cells, DiscoveRx beta-arrestin luminescence, antagonist mode; active compounds read low | max response, negative = inhibition, % | D(3) dopamine receptor (Homo sapiens), P35462 | 2.5% of 360,000 active; in the data active means max response below about -50%; inconclusive means no clear call, values can overlap the other calls; further: on the % scale 0 is the no-effect control and ±100 the full control effect
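Cells expressing the human receptor were seeded at 1500 cells/well, incubated overnight at 37 degrees C in 5% CO2, then exposed to library compounds with dopamine controls for 90 minutes at 37 degrees C before luminescent detection.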
MCF10A rerep – A quantitative high throughput screen for small molecules that induce DNA re-replication in MCF 10a normal breast cells; MCF 10A DNA re-replication, Hoechst nuclear intensity, 48 h; Potency, µM (series often up to 46.1 µM), inactives show at the highest dose activity, positive = re-replication, usual class: activators; 2.9% of 350,000 active; further: potency means the concentration at half of the fitted maximal effect; % of control where 0% means no effect; nearly all actives have a fitted effect of over 50% in size
SW480 rerep – A quantitative high throughput screen for small molecules that induce DNA re-replication in SW480 colon adenocarcinoma cells; SW480 DNA re-replication, Hoechst DNA content imaging, 48 h; Potency, µM (top dose mostly 46.1 µM), for inactives: top-dose re-replication activation, most hits filed as activators; 1.8% of 340,000 active; further: potency means the concentration at half of the fitted maximal effect; % of control where 0% means no effect; nearly all actives have a fitted effect of over 55% in size
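DNA re-replication was detected as more nuclei of elevated Hoechst intensity after 48 hr exposure to compound (23 nL pinned per well of 250 cells).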
KB-3-1 tox – qHTS assay for MDR1-selective chemotherapeutics: Primary screen using the parental adenocarcinoma cell KB-3-1; KB-3-1 viability, CellTiter-Glo ATP luminescence, 72 h; Potency, µM (titrated, usually from 46.1 µM), usual class: cytotoxic; 1.4% of 400,000 active; AID 1347075, 2019; further: potency means the concentration at half of the fitted maximal effect; on the % scale 0 is the no-effect control and ±100 the full control effect; nearly all actives have a fitted effect of over 60% in size
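Here the drug-naive KB-3-1 line serves as comparator for MDR sub-line selectivity; cells received compound titrations, 72 h at 37 °C, then CellTiter-Glo readout.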
KB-V1 cytotox – qHTS assay for MDR1-selective chemotherapeutics: Primary screen using the drug-selected MDR subline cells KB-V1; Potency, µM (titrated, usually from 46.1 µM), usual class: cytotoxic; AID 1347076, 2019; KB-V1 MDR cells viability, CellTiter-Glo, 72 h; 3.4% of 400,000 active; further: potency means the concentration at half of the fitted maximal effect; on the % scale 0 is the no-effect control and ±100 the full control effect; nearly all actives have a fitted effect of over 60% in size
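Potencies derive from concentration-effect curves fitted to normalized luminescence (CellTiter-Glo) of KB-V1 cells treated for 72 h at 37 degrees C in phenol-red-free DMEM containing 10% FBS.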
* marks the source's active call; other numbers are inactive results; ! = not confirmed by another sample; [ ] = remark or other dose. A selection: hits, their analogues and other compounds. The true share with any hit is near 8.9%. Unless noted, the call rests on the fitted dose curve; in most records, active means well fitted curve in the direction sought with a large enough effect; inconclusive means small, poorly fitted or top-dose-only effect, or another doubt; inactive means no such curve, though single readings can be large; an effect the other way counts as inactive or inconclusive.

COc1ccc(N(CC(=O)NCC2CCCO2)S(=O)(=O)c2ccc(C)cc2)cc1OC (configuration not stated) was read as DRD3 agonist -7, DRD3 antagonist 8, MCF10A rerep 5%, SW480 rerep 20%, KB-3-1 tox inactive and KB-V1 cytotox 21µM*.
For CCOc1ccc(NC(=O)c2cnn3c2NC(C)=C(C(=O)Nc2ccc(Cl)cc2)C3c2ccc(OC)c(OC)c2)cc1 (configuration not stated) the results were DRD3 agonist 0, KB-3-1 tox inactive and KB-V1 cytotox inactive.
COC(=O)Nc1ccc(S(=O)(=O)NNC(=O)c2c(O)c3ccccc3[nH]c2=O)cc1 was read as DRD3 agonist 0, DRD3 antagonist -6, MCF10A rerep 21µM*, SW480 rerep inconclusive, KB-3-1 tox inactive and KB-V1 cytotox inactive.
Cc1ccccc1NC(=O)N1CCCC(c2nc(-c3ccc(F)cc3)no2)C1 (configuration not stated) was read as DRD3 agonist 8, DRD3 antagonist 10, MCF10A rerep 3%, SW480 rerep 5%, KB-3-1 tox inactive and KB-V1 cytotox 15µM*.
Screening CCN(C[C@H]1N[C@@](C)(C(=O)OC)[C@H]2C(=O)N(Cc3ccccc3)C(=O)[C@@H]12)C(=O)Nc1ccc(F)cc1 returned DRD3 agonist 7, DRD3 antagonist 0, MCF10A rerep -5%, SW480 rerep 0%, KB-3-1 tox inactive and KB-V1 cytotox inactive.
Screening O=C(NNC(=O)c1ccc2nonc2c1)Nc1ccc(Cl)cc1 returned DRD3 agonist -21, DRD3 antagonist -69*, MCF10A rerep 2%, SW480 rerep 2%, KB-3-1 tox inactive and KB-V1 cytotox inconclusive.
Screening COc1cccc(C(=O)Nc2cccc(C(=O)OCc3cc(=O)n4c(C)csc4n3)c2)c1 returned DRD3 agonist -7.
`CC(C)=CCN1CCN(Cc2nc(-c3ccc(F)cc3)cs2)CC1CCO` (configuration not stated) gave DRD3 agonist -9, DRD3 antagonist -4, MCF10A rerep inconclusive, SW480 rerep 19%, KB-3-1 tox inactive and KB-V1 cytotox inconclusive.
`COc1cc2c(cc1OC)C1Cc3ccc(OC)c(OC)c3C[N+]1([O-])CC2` (configuration not stated) gave DRD3 agonist -15, DRD3 antagonist -20, MCF10A rerep 26%, SW480 rerep -8%, KB-3-1 tox inactive and KB-V1 cytotox inactive.
`O=C(c1ccc2c(c1)OCO2)N1CCN(c2ccc(Cl)cc2)CC1` gave DRD3 agonist 5, DRD3 antagonist 12, MCF10A rerep inconclusive, SW480 rerep 8%, KB-3-1 tox inactive and KB-V1 cytotox inconclusive.
For CC(=O)c1ccc(-c2ccc([C@H]3[C@@H]4C=CCC[C@@]4(C)C(=O)N3Cc3ccccc3)c(F)c2)cc1 the results were DRD3 agonist 48*, DRD3 antagonist 0, MCF10A rerep inconclusive, SW480 rerep -7%[9.22 µM], KB-3-1 tox inconclusive and KB-V1 cytotox inconclusive.
For COc1ccc(Cl)cc1-c1cc(C(=O)NCc2cccc(Cl)c2)[nH]n1 the results were DRD3 agonist -13, DRD3 antagonist -71*, KB-3-1 tox inconclusive and KB-V1 cytotox inactive.
COc1ccc(Nc2nc(NC(C)(C)C)nc(N3CCCC3)n2)c(OC)c1 was read as DRD3 agonist -6, DRD3 antagonist -21, MCF10A rerep inconclusive, SW480 rerep inconclusive, KB-3-1 tox inactive and KB-V1 cytotox 18µM*.
`O=C(NCCN1CCOCC1)c1ccc(/C=C2\Sc3ccccc3N(Cc3ccccc3F)C2=O)cc1` gave DRD3 agonist 6, DRD3 antagonist 55, MCF10A rerep inconclusive, SW480 rerep 18µM*, KB-3-1 tox inactive and KB-V1 cytotox inconclusive.
For COc1ccc(CNC(=O)C(CC(C)C)NS(=O)(=O)c2ccc3c(c2)oc(=O)n3C)cc1 (configuration not stated) the results were DRD3 agonist -10, KB-3-1 tox inconclusive and KB-V1 cytotox inactive.
Screening COCCNc1nc(NCc2cccc(OC)c2)c2sc(-c3ccccc3)cc2n1 returned DRD3 agonist 4, DRD3 antagonist -17, KB-3-1 tox inconclusive and KB-V1 cytotox inactive.
`O=C(Nc1cc(S(=O)(=O)N2CCOCC2)ccc1N1CCCCC1)c1ccc(Cl)cc1` gave DRD3 agonist 2, DRD3 antagonist 8, MCF10A rerep 7%, SW480 rerep 11%, KB-3-1 tox inactive and KB-V1 cytotox inactive.
COc1ccc(-n2c(=O)c3ccc(C(=O)NCc4ccc(C)cc4)cc3n(Cc3ccc(Cl)cc3)c2=O)cc1 was read as DRD3 agonist 5, KB-3-1 tox inactive and KB-V1 cytotox inactive.
`O=C(Oc1ccc(F)cc1)c1nc(SCc2ccc(F)cc2)ncc1Cl` gave DRD3 agonist -4.
Screening NC(=O)c1c(NC(=O)C2COc3ccccc3O2)sc2c1CCN(Cc1ccccc1)C2 (configuration not stated) returned DRD3 agonist -13, DRD3 antagonist -9, MCF10A rerep 23µM*, SW480 rerep inconclusive, KB-3-1 tox inconclusive and KB-V1 cytotox inconclusive.
N#Cc1ccc(CN2CCN(C(=O)Cn3nc(C(N)=O)c4ccccc4c3=O)CC2)cc1 was read as DRD3 agonist -1, DRD3 antagonist 10, MCF10A rerep 4%, SW480 rerep 21µM*, KB-3-1 tox inactive and KB-V1 cytotox inactive.
For COc1ccc(-c2cc(-c3ccccc3)nc(Cl)n2)cc1OC the results were DRD3 agonist 22, DRD3 antagonist 57, MCF10A rerep 23µM*, SW480 rerep inconclusive, KB-3-1 tox inactive and KB-V1 cytotox inactive.
For c1csc(-c2nnc(N3CCCCCC3)c3ccccc23)c1 the results were DRD3 agonist -1, DRD3 antagonist inconclusive, MCF10A rerep inconclusive, SW480 rerep 12%, KB-3-1 tox inactive and KB-V1 cytotox inactive.
Screening CCN1CCCC1CNC(=O)C(=O)NCCc1ccc(OC)c(OC)c1 (configuration not stated) returned DRD3 agonist 11, DRD3 antagonist 9, MCF10A rerep 0%, SW480 rerep -5%, KB-3-1 tox inactive and KB-V1 cytotox inactive.
`Cc1ccc(CSc2nc3c([nH]c4ccccc43)c(=O)n2C)cc1` gave DRD3 agonist 19.
Screening Cc1cc2nc(CCN(Cc3cccnc3)C(=S)Nc3ccc(F)cc3)[nH]c2cc1C returned DRD3 agonist 4, DRD3 antagonist 7, MCF10A rerep 28%, SW480 rerep inconclusive, KB-3-1 tox inactive and KB-V1 cytotox inactive.
`COc1ccccc1/C=N/NC(=O)CC(=O)Nc1ccc(Cl)c(Cl)c1` gave DRD3 agonist -2, DRD3 antagonist -65*, MCF10A rerep 0%, SW480 rerep -13%, KB-3-1 tox inactive and KB-V1 cytotox inactive.
